Screening results from PubChem BioAssay.
Sampled rows, rich in hits. Any-hit rate of the full collection: about 20%.
HCMV inh = blocks human cytomegalovirus replication; HFF cells, HCMV-luciferase reporter, 72 h; active compounds read low; activity change, negative = inhibition, % at 57.5 µM; 410,000 tested, 4.5% active; AID 1259415; in the data active = activity change below about -60%; inconclusive = no clear call, values can overlap the other calls; inactive = above about -39%
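HFF cells seeded 16 h at 37C, treated with compounds, infected with luciferase-reporter HCMV at MOI 1 PFU/cell; luciferase read at 72 h post infection, normalized to buffer-only and Salinomycin controls.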
Pf growth 48h = inhibits P. falciparum growth in the first generation, 48 h. P. falciparum luciferase growth in erythrocytes, 48 h. Potency, µM (highest dose often 28.7 µM), most hits filed as inhibitors. 310,000 tested, 5.9% active. AID 504832
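In quantitative HTS format, infected erythrocytes bearing luciferase-reporter parasites were treated for a single generation at 37 C. Luminescence after adding detection reagent served as the growth measure.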
Pf growth 96h = P. falciparum growth inhibition at 96 hour, primary screen for plastid delayed-death inhibitors; P. falciparum luciferase reporter growth, 96 h; Potency, µM (top dose mostly 28.7 µM), actives largely listed as inhibitors; 320,000 tested, 6.9% active
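Plates of compound plus infected erythrocytes (2% hematocrit, 0.05% parasitemia final) incubate 96 hours, 37 C, 5% CO2. Detection reagent added; reduced luminescence from the parasites' luciferase reporter flags inhibition.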
CHX counter = counter-screen hit for Shiga toxin inhibitors, cycloheximide. cell reporter, cycloheximide protein synthesis inhibition counterscreen. max response, %. 300,000 tested, 12% active. AID 2314; in the data active = max response mostly above about 13%, no sharp cut-off; inactive = mostly below about 14%; note: read at 38.3 µM for the half of the compounds with a filed dose
Shiga toxin inh = Shiga toxin inhibition; Vero cells, Shiga toxin protein synthesis inhibition reporter; inhibition, % at 38.7 µM; 290,000 tested, 9.2% active; in the data active = inhibition mostly above about 28%, no sharp cut-off; inactive = mostly below about 43%
A number is an active result; - = inactive; ? = inconclusive; . = no result given. Unless noted, calls come from the whole dose curve; as a rule, active = well fitted inhibition curve with a large enough effect; inconclusive = small, poorly fitted or top-dose-only effect, or another doubt; inactive = no such curve, though single readings can be large or run the other way.

SMILES	HCMV inh	Pf growth 48h	Pf growth 96h	CHX counter	Shiga toxin inh
COc1ccc(C(=O)NC(=S)Nc2cccnc2)cc1Cl	-	-	-	-	-
CN(C)S(=O)(=O)c1ccc(C(=O)Nc2ccccn2)cc1	-	-	-	22	-
COC(=O)c1ccc(COC(=O)CNC(=O)c2ccco2)cc1	-	-	.	-	-
CCn1c(SCc2nc3ccccc3[nH]2)nnc1-c1cnccn1	-	-	?	23	55
CCN1C(=O)c2cccc3c(NC(=O)c4ccc(S(=O)(=O)N5CCOCC5)cc4)ccc1c23	-	?	.	-	-
CCCCC(=O)Nc1c(C(=O)N2CCN(c3ccccc3)CC2)oc2ccccc12	-	.	.	.	.
CC(C)C[C@H](NC(=O)[C@@H]1Cc2ccccc2CN1C(=O)OC(C)(C)C)C(=O)NCC1CCC(C(=O)O)CC1 (stereo partly specified)	-	?	?	-	-
COc1ccc(CCN2CC(C(=O)NCCc3cccc(F)c3)CCC2=O)cc1 (stereo unspecified)	-	-	-	-	-
COc1cc2c3nnc(-c4ccc(F)cc4)c-3cn(Cc3cccc(F)c3)c2cc1OC	.	0.59µM	1µM	-	-
CN(C)/C=N/C1=C(C#N)C(c2cccs2)c2ccc3ccccc3c2O1 (stereo unspecified)	-	-	-	46.6	66.3
NC(=O)C1CCCN(CC(=O)Nc2ccccc2C(=O)NC2CC2)C1 (stereo unspecified)	-	-	-	.	.
COc1ccc(-c2cc(CNC(=O)CCl)on2)cc1	-62.6	2.94µM	1.47µM	-	-
Cc1cc(C)cc(NC(=O)CN2C(=O)CCc3cc(S(=O)(=O)N4CCCCC4)ccc32)c1	-	.	.	.	.
Cc1cc(C)cc(NC(=O)c2cc(S(=O)(=O)N3CCc4ccccc43)cn2C)c1	-	.	.	.	.
Cc1ccc2c(=O)cc(C(=O)Nc3ccc(S(=O)(=O)Nc4nc(C)cc(C)n4)cc3)oc2c1	-	.	.	.	.
CCOC(=O)C1=NNC2(c3ccc(Cl)cc3)C(=O)N(c3ccc(C)cc3)C(=O)C12 (stereo unspecified)	-	-	-	-	-
CCOC(=O)C(Oc1ccc2c(-c3ccc(OC)cc3)cc(=O)oc2c1C)c1ccccc1 (stereo unspecified)	-	?	-	-	-
COc1ccc(C(CC(=O)N2CCCCC2)c2c(OC)cc(OC)c3ccc(=O)oc23)cc1 (stereo unspecified)	-	?	?	-	-
Cc1ccccc1OCc1nc(-c2ccccc2)no1	-	-	.	38.9	66.5
CC(C)(C)C(=O)CSc1nnc(Nc2ccccc2)s1	-	-	-	33.8	-
O=c1[nH]cnc2scc(C3COc4ccccc4O3)c12 (stereo unspecified)	-	-	-	14	-
Cc1cc(Cl)ccc1-n1c(CCC(=O)O)ccc1-c1cccs1	-	.	.	.	.
CC(C)c1nc(N(C)S(C)(=O)=O)nc(-c2ccc(F)cc2)c1/C=C/C(O)CC(O)CC(=O)O (stereo unspecified)	.	-	-	.	.
CCCCOc1ccccc1NC(=O)CC1Nc2ccccc2NC1=O (stereo unspecified)	-	1.65µM	-	-	-
Cc1ccc(NC(=O)C2CCN(c3ncnc4c3nc3n4CCCCC3)CC2)nc1	-91	-	-	-	-
SMILES	HCMV inh	Pf growth 48h	Pf growth 96h	CHX counter	Shiga toxin inh
CN(C(=O)COC(=O)c1ccc2c(c1)OCCO2)c1ccccc1	-69.4	-	-	-	-
Cc1cc(Br)ccc1NC(=O)C(NS(=O)(=O)c1cccs1)c1ccccc1 (stereo unspecified)	-	.	.	.	.
CCOc1cc(-c2ccc(OC(=O)c3ccc(OC)cc3)c(OC)c2)cc(=O)c2c(C)oc(C)c12	-	.	.	.	.
CCOC(=O)Cn1c(=O)oc2cc(S(=O)(=O)NCc3ccccn3)ccc21	?	.	12µM	-	-
CCN(CC)S(=O)(=O)c1ccc(C)c(NC(=O)COc2ccc3c(C)cc(=O)oc3c2)c1	-	-	-	-	-
O=C(/C=C/c1ccc2c(c1)OCO2)c1ccccn1	-	-	-	72	97
CCOc1ccc(N2Cc3ccccc3C2)cc1	-	?	7.38µM	39.3	-
Cc1nc(-c2ccc(C(F)(F)F)cc2)sc1C(=O)NN	?	?	-	15	-
COCC(C)NS(=O)(=O)c1ccc(NC(=O)c2ccccn2)cc1 (stereo unspecified)	-	-	-	11	31
COc1ccccc1/C=C/CN1CCC(Oc2ccc(C(=O)N3CCCCC3)cc2)CC1	-	7.38µM	-	-	-
O=C(COc1ccc(S(=O)(=O)N2CCOCC2)cc1Cl)NC1CC1	-	-	-	-	-
CCCCN(CC)C(=O)Cn1cc2c(n1)-c1c(oc(C(=O)N3CCCC3)c1C)CC2	-	.	.	.	.
CCNC(=S)NNC(=O)c1ccoc1C	-	-	?	-	-
COc1ccccc1NC(=S)N1CCN(C/C=C/c2ccccc2)CC1	-72.2	-	?	-	-
NNc1nc(-c2ccccc2)nc2sc3c(c12)CCCC3	-	?	?	62.0	108.6
O=[N+]([O-])c1cccnc1SCc1c(F)cccc1Cl	-	13.1µM	?	-	-
CC(C)n1nccc1N(Cc1ccc(Br)cc1)S(=O)(=O)c1ccccc1	-	13µM	5.2µM	-	-
Cc1cc(O)c(C(C)C)cc1Cl	.	?	15.1µM	-	-
[O-]/C(=C(\C(=S)Nc1cccc2ccccc12)[n+]1ccccc1)c1ccc(OC(F)F)cc1	-	?	15µM	-	-
Cc1ccc(-n2c(=S)[nH]c3ccccc3c2=O)cc1C	-	.	.	.	.
CCOc1ccc(CCNC(=O)COC(=O)/C=C/c2ccccc2)cc1OCC	-87	?	-	.	.
CCN(CC)CC(O)c1ccc(C2CCCC2)cc1 (stereo unspecified)	-	10.4µM	13.1µM	-	-
CCOc1ccccc1NC(=O)CCn1c(=O)oc2ccccc21	-	-	6.6µM	-	-
COc1ccc(N2CCN(C(C)C(=O)N(C)Cc3ccccc3)CC2)cc1 (stereo unspecified)	-	-	-	-	-
COc1ccc(NC(=O)N(C)C[C@H]2Oc3cc(Br)ccc3S(=O)(=O)N([C@H](C)CO)C[C@@H]2C)cc1	-	.	.	.	.
SMILES	HCMV inh	Pf growth 48h	Pf growth 96h	CHX counter	Shiga toxin inh
O=C(NNC(=S)Nc1ccccc1C(F)(F)F)c1ccc(Br)o1	-	-	-	30	101
CCCCN1C(=O)c2[nH]nc(-c3ccccc3O)c2C1c1ccc(OCc2ccccc2)cc1 (stereo unspecified)	-108.0	.	.	.	.
CCN(CC)c1ccc(/C=N/NC(=O)CNC(=O)/C=C/c2ccco2)cc1	-	-	-	-	-
CC(=O)c1c(C)[nH]c(C(=O)C(C)Sc2nnc(NC3CC3)s2)c1C (stereo unspecified)	-	13µM	9.3µM	.	.
Cc1c(Cl)cccc1NC(=O)C(=O)NCC(c1cccnc1)N1CCN(c2ccccc2)CC1 (stereo unspecified)	-	.	.	.	.
COc1cccc(C(=O)O/N=C(\N)c2ccccn2)c1OC	-	-	-	-	-
O=C1CN(C(=O)c2ccccc2)c2ccccc2N1	-	-	.	-	-
O=[N+]([O-])c1ccc(Sc2ccc(Cl)c(Cl)c2)nc1	-	-	-	-	-
Cc1ccc(Nc2nnc(SCC(=O)c3ccc(O)cc3O)s2)cc1	-	?	2.08µM	-	-
N#Cc1ccc(C(=O)NC23CC4CC(CC(C4)C2)C3)cc1	?	.	-	-	-
COc1ccc(C2C(C(=O)c3ccco3)=C(O)C(=O)N2CCCn2ccnc2)c(OC)c1 (stereo unspecified)	-	-	?	32.3	-
